Values joined by “and” are separate entries in the source; they are usually repeats but may differ in a detail not shown here. Equal entries are not always repeated. Some compounds were tested as several samples or in several runs, with calls that do not always agree. Active and inactive are the calls of the source. Rule for the calls: active = hit-call score of the fitted dose curve at least 0.9, where 1 is the maximum; inactive = score below 0.9.

Read-out in this test: Monocyte Chemoattractant Protein-1 (MCP1), CCL2 (gene 6347)
Nature of the test: BSK_LPS_MCP1: BioMAP Diversity Plus: LPS Assay for Monocyte Chemoattractant Protein-1 (MCP1) Biomarker Activity (AID 2283081).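 For AC50: co-culture stimulated with LPS.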 Conditions: primary human HUVEC with PBMC; actives raise or lower the signal. The method, then: BSK_LPS is a cell-based, multiplexed-readout assay that uses umbilical vein endothelium and peripheral blood mononuclear cells, a human vascular primary cell co-culture, with measurements taken at 24 hours after chemical dosing in a 96-well plate.BSK_LPS_MCP1 is an assay component measured in the BSK_LPS assay. It measures MCP-1 antibody related to regulation of gene expression using ELISA technology.Data from the assay component BSK_LPS_MCP1 was analyzed into 1 assay endpoint. This assay endpoint, BSK_LPS_MCP1, was analyzed with bidirectional fitting relative to DMSO as the negative control and baseline of activity. Using a type of binding reporter, gain or loss-of-signal activity can be used to understand changes in the signaling as they relate to the gene CCL2. Furthermore, this assay endpoint can be referred to as a primary readout, because this assay has produced multiple assay endpoints where this one serves a signaling function. To generalize the intended target to other relatable targets, this assay endpoint is annotated to the cytokine intended target family, where the subfamily is chemotactic factor.
The levels of cell surface (or secreted, indicated by the prefix "s") biomarker endpoints were measured by ELISA. Overt cytotoxicity to cells in confluent adherent cultures (all systems other than the BT system) was assessed by measuring total protein levels using sulforhodamine B (SRB) staining in parallel cultures at the time of biomarker measurements, indicated as SRB endpoints. For proliferation assays for adherent cell types, individual cell types are cultured at sub-confluence and relative cell numbers quantified by SRB staining at time points optimized for each system (48 h: 3C and CASM3C systems; 72 h: BT and HDF3CGF systems; 96 h: SAg system). SRB was performed by staining cells with 0.1% SRB after fixation with 10% TCA and reading wells at 560 nm.Viability and proliferation of PBMC (T cells) was quantified by Alamar Blue reduction for the SAg and BT systems. For PBMC viability (referred to as PBMC Cytotoxicity within the assay endpoint names), cells were plated (75,000/well in a 96-well plate) and then chemical samples added for 1 h before addition of activators, SEB and TSST-1 (20 ng/mL final concentration each). Cells were incubated for 90 h. Then, Alamar Blue (20 uL/well) (Invitrogen, Cat DAL1100) was added for 6 h, and the plates were read with a fluorescence microplate reader at 546/580 nm (excitation/emission). For PBMC proliferation, cells were plated and activated as above but incubated for only 16 h prior to addition of Alamar Blue. Plates were read after 6 h.
As for `CC(C)CCCCCCCOC(=O)c1ccccc1C(=O)OCCCCCCCC(C)C`, the result was inactive.
In the case of `[Cd+2].[Cl-].[Cl-]`, the outcome was inactive.
Still for that read-out and setting: in the case of `N#CCCCCC#N` it was “inactive”.
The same measure, in the same setting: with `COc1ccc(CO)cc1` the entry was “inactive”.
Usually AC50 stands for the midpoint of the concentration-response curve, whichever way the signal moves. On to `O=C1C=CC(=O)C=C1`, for which the AC50 was 32.6 µM (active) and the outcome was inactive.
As to `O=[N+]([O-])O`, the outcome was inactive.
For `CC(C)COP(=O)(OCC(C)C)OCC(C)C`, the result was inactive.
The same measure, in the same setting: in the case of `O=c1[nH]c(Cl)c(Cl)cc1Cl` it was “inactive”.
Regarding `O=C1C(Cl)=C(Cl)C(=O)C(Cl)=C1Cl`, the AC50 is 30.8 µM (active).
Take `CCc1cc(C)cc(CC)c1-c1c(OC(=O)C(C)(C)C)n2n(c1=O)CCOCC2`: the result was inactive.
For `CCCOC(=O)c1ccccc1C(=O)OCCC`, the outcome was inactive.
Still for that read-out and setting: with `c1ccc(Nc2ccc3ccccc3c2)cc1` the entry was “inactive”; with `Oc1cc(Cl)ccc1Cl`, “inactive”; with `CC(=O)/C=C/c1ccccc1`, “inactive”.
`CNC(=O)Oc1cc(C)c(SC)c(C)c1`: the outcome was inactive.
Turning to `Clc1ccc(-c2ccccc2)cc1`, the outcome was inactive.
Turning to `O=[N+]([O-])c1ccc(Cl)cc1`, the result was inactive.
With `Oc1ccc(C2(c3ccc(O)cc3)c3ccccc3-c3ccccc32)cc1`, the concentration at half-maximal activity (AC50) is 16.5 µM (active) and 14.2 µM (active).
The same measure, in the same setting: in the case of `COC(C)(C)CCC[C@H](C)C/C=C/C(C)=C/C(=O)OC(C)C` it was 29.6 µM (active).
With `O=P1(NCCCl)OCCCN1CCCl` (centres undefined), the outcome was inactive.
Consider `C=CCN(CC=C)C(=O)C(Cl)Cl`, for which the outcome was inactive.
Consider `O=C(O)CCCc1ccc(N(CCCl)CCCl)cc1`, for which the AC50 was 20 µM (active).
As for `CC(C)(c1cc(Cl)c(O)c(Cl)c1)c1cc(Cl)c(O)c(Cl)c1`, the AC50 is 31.3 µM (active).
On to `C=CC(=O)OCC(CC)CCCC` (centres undefined), for which the AC50 is 0.016 µM (active).
Regarding `Cc1ccc(OP(=O)(Oc2ccc(C)cc2)Oc2ccc(C)cc2)cc1` (tested in a mixture with another compound), the result was inactive.
For the molecule `CCC(C)c1cc([N+](=O)[O-])cc([N+](=O)[O-])c1OC(=O)C=C(C)C` (centres undefined), the AC50 is 13.4 µM (active).
As for `CC(C)(C)C(O)C(Oc1ccc(-c2ccccc2)cc1)n1cncn1` (centres undefined), the result was inactive.
As to `CCCC[N+](CCCC)(CCCC)CCCC`, the result was inactive.
Turning to `O=[N+]([O-])C=Cc1ccccc1`, the AC50 is 10.3 µM (active).
As to `Nc1ccc(-c2ccc(N)c(N)c2)cc1N`, the result was inactive.
With `CC(C)CCCCCCCOP(=O)(Oc1ccccc1)Oc1ccccc1`, the concentration at half-maximal activity (AC50) was 20 µM (active).
Consider `CCCCCCCCCCCC#N`, for which the result was inactive.
Still for that read-out and setting: with `CC1(C)[C@H](C(=O)O[C@H](C#N)c2cccc(Oc3ccccc3)c2)[C@@H]1C=C(Br)Br` the entry was “inactive”; with `O=S(=O)(c1ccccc1)c1ccccc1`, “inactive”.
For `O=C(CCl)c1ccccc1`, the AC50 was 6.34 µM (active).
Regarding `CC(C)(C)C(=O)CCl`, the result was inactive.
Still for that read-out and setting: in the case of `COCC(=O)N(c1c(C)cccc1C)N1CCOC1=O` it was “inactive”.
Take `O=c1c2ccccc2c(=O)c2c1cc(Cl)c1[nH]c3c([nH]c12)c(Cl)cc1c(=O)c2ccccc2c(=O)c13`: the result was inactive.
